Potency data for 49 compounds are collected here from PubChem BioAssay (NCATS).

Inconclusive results are not listed. The source made the active and inactive calls. The call rests on the fitted dose curve; in most records, active means well fitted curve in the direction sought with a large enough effect; inconclusive means small, poorly fitted or top-dose-only effect, or another doubt; inactive means no such curve, though single readings can be large; an effect the other way counts as inactive or inconclusive.

In assay [1] the target is N-terminal Xaa-Pro-Lys N-methyltransferase 1 (Homo sapiens) (UniProt Q9BV86). Briefly: qHTS Assay for Inhibitors of N-terminal methyltransferase 1 (NTMT1): LOPAC validation of the NTMT1 SAHH-coupled ThioGlo3 Assay (AID 1347143). Further: nearly all actives have a fitted effect of over 70% in size. The essentials: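 Fluorescence read-out (excitation 340nm, emission 450nm) of SAH-derived thiol, measured via SAHH coupling and ThioGlo3, taken immediately and after a 30 min room-temperature reaction, then normalized to the background read. Enzyme: NTMT1 at 125nM; cofactor SAM 100uM in the added reagent.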
N-terminal Xaa-Pro-Lys N-methyltransferase 1 (Homo sapiens), sequence (Q9BV86 whole entry, looked up): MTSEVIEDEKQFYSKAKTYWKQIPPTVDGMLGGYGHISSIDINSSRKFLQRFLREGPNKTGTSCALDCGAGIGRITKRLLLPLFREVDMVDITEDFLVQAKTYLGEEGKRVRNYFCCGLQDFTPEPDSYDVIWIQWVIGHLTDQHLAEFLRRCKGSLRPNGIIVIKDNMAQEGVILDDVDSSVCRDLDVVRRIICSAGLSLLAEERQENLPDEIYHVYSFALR
In general terms: qHTS replaces the single test concentration by a dilution series.

The test system of assay [2] is Zika virus NS2B-NS3 protease (unlinked). The assay is described as follows: Optimization of GU AMC qHTS for Zika virus inhibitors: Unlinked NS2B-NS3 protease assay (AID 1347151). Further: nearly all actives have a fitted effect of over 80% in size. The essentials:
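Noncovalent complex of NS2B hydrophilic domain and NS3 protease domain, 25 nM final, in 10 mM Tris-HCl pH 8.0, 0.01% Tween 20. AMC fluorescence change over 15 min at room temperature was fitted to a 4-parameter Hill equation.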

Assay [3] has as its target Furin (Homo sapiens) (UniProt P09958). The assay is described as follows: Furin counterscreen qHTS for Zika virus inhibitors (AID 1347149). Further: nearly all actives have a fitted effect of over 70% in size. The essentials: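 Fluorogenic cleavage of BOC-RVRR-AMC (2 microM final, Km ~15 µM) was monitored (ex 340, em 450 nm) at 37C after 15 min RT preincubation of 5 nM furin with compounds in HEPES pH 7.0 buffer with CaCl2 and Triton X-100. Percent inhibition was fitted to a 4-parameter Hill curve.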
A general note: Counterscreens check selectivity or assay interference.

Assay [4] has as its system Zika virus NS2B-NS3 protease (linked construct). Briefly: Confirmatory screen NINDS AMC qHTS for Zika virus inhibitors (AID 1347152). Further: nearly all actives have a fitted effect of over 70% in size. The essentials:
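Purified NS2B-NS3 protease with NS2B hydrophilic domain linked to NS3 protease domain by flexible linker, 1 nM final in 10 mM Tris-HCl pH 8.0, 0.01% Tween 20. Compounds preincubated 15 min, room temperature; Bz-Nle-KRR-AMC 10 microM (Km 18.3 µM); 15-min fluorescence change, 4-parameter Hill fit.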

In assay [5] the test system is Zika virus NS2B-NS3 protease (unlinked complex). Briefly: Confirmatory screen GU AMC qHTS for Zika virus inhibitors (AID 1347153). Further: nearly all actives have a fitted effect of over 70% in size. The method in brief: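 Unlinked enzyme 25 nM, Tris pH 8.0/0.01% Tween 20; cpd 15 min RT, dark; + AMC substrate 10 µM (Km 18.3 µM); 340/450 nm read at t0 and 15 min; % inhibition → 4-param fit.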
Assay [6] is described as follows: qHTS of pediatric cancer cell lines to identify multiple opportunities for drug repurposing: Confirmatory screen for Rh18 cells (AID 1347125). Further: nearly all actives have a fitted effect of over 55% in size. Conditions: Rh18 rhabdomyosarcoma cells, viability. The essentials:
(§1)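 Cells (500-1,000/well) in growth media were settled 5 h at 37 degrees C, then given compounds for 48 h. Viability was read as CellTiter-Glo luminescence. Primary runs used MIPE at 11 points (0.78 nM-46 µM) and NPC at 8 points (0.59 nM-46 µM); follow-ups used 11 points.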

The nature of assay [7]: qHTS of pediatric cancer cell lines to identify multiple opportunities for drug repurposing: Confirmatory screen for Rh30 cells (AID 1347126). Further: nearly all actives have a fitted effect of over 55% in size. Conditions: Rh30 rhabdomyosarcoma cell viability. The method in brief: as §1
Assay [8] can be described thus: qHTS of pediatric cancer cell lines to identify multiple opportunities for drug repurposing: Confirmatory screen for Saos-2 cells (AID 1347127). Further: nearly all actives have a fitted effect of over 60% in size. Conditions: Saos-2 osteosarcoma cell viability. The method in brief: as §1
The nature of assay [9]: qHTS of pediatric cancer cell lines to identify multiple opportunities for drug repurposing: Confirmatory screen for OHS-50 cells (AID 1347128).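 Further: compound exposure lasted 48 h at 37 degrees C; nearly all actives have a fitted effect of over 55% in size.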 Conditions: OHS-50 osteosarcoma cells viability. The method in brief:
as §1

The nature of assay [10]: qHTS of pediatric cancer cell lines to identify multiple opportunities for drug repurposing: Confirmatory screen for SK-N-SH cells (AID 1347129).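 Further: cells exposed to compound for 48 h before viability read; nearly all actives have a fitted effect of over 60% in size.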 The following applies: SK-N-SH neuroblastoma cell viability. The method in brief:
as §1
Potency means the concentration at half of the fitted maximal effect.

Furin (Homo sapiens), sequence (P09958 whole entry, looked up): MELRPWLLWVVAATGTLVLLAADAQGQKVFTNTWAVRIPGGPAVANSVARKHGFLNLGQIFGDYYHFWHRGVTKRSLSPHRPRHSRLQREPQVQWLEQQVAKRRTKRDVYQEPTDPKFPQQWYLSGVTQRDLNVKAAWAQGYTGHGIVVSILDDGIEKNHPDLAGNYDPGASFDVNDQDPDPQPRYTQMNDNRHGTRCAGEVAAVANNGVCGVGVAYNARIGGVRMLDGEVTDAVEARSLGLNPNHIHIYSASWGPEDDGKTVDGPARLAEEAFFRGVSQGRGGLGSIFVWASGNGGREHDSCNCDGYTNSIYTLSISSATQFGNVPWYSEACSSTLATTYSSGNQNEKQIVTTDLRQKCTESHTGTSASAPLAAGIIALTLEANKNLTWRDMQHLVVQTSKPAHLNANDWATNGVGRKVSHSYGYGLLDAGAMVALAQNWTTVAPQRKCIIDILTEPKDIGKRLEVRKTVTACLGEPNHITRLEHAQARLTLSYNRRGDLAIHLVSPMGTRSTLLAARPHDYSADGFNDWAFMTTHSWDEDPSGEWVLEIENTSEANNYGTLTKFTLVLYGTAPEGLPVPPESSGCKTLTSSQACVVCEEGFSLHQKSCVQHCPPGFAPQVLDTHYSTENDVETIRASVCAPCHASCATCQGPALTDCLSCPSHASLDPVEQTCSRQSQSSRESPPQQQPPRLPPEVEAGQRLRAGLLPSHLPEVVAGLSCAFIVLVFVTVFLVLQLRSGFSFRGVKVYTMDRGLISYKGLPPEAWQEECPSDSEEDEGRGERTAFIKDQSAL

With `O=C1/C(=C/c2ccccc2)C[C@@]2(O)[C@H]3Cc4ccc(O)c5c4[C@@]2(CCN3CC2CC2)[C@H]1O5`, in assay [1], the Potency is 50.1 µM (active).

With `CC(C)CC(NP(=O)(O)O[C@@H]1O[C@@H](C)[C@H](O)[C@@H](O)[C@H]1O)C(=O)NC(Cc1c[nH]c2ccccc12)C(=O)O` (stereo partly drawn), the Potency result in [1] is “inactive”.

Regarding `Nc1ncnc2c1ncn2[C@@H]1O[C@H](COP(=O)(O)CP(=O)(O)OP(=O)(O)O)C(O)[C@H]1O` (stereo partly drawn), the Potency result in assay [1] is “inactive”.

For the compound `NC(=O)CI`, the Potency in assay [1] was 20 µM (active).

As for `O=P(O)(O)C(Cl)(Cl)P(=O)(O)O`, the Potency result in assay [1] was “inactive”.

Consider `CC(C)(O)[C@@H]1[C@H]2OC(=O)[C@@H]1[C@]1(O)C[C@H]3O[C@]34C(=O)O[C@H]2[C@]14C` (tested in a mixture with another compound), for which the Potency entry in [1] is “inactive”.

With `N#C/C(=C/c1ccc(O)c(O)c1)C(N)=S`, in assay [1], the Potency was 44.7 µM (active).

For `c1ccc2c(N3CCNCC3)cccc2c1`, the Potency in [1] was 50.1 µM (active); in [2] it was 26.7 µM (active).

Turning to `[Cl-].[Cl][Pt].[NH2-].[NH2-].c1ccncc1`, in assay [1], the Potency is 7.08 µM (active). The Potency result in assay [2] is “inactive”.

For `N[C@@]1(C(=O)O)CC[C@@H](C(=O)O)C1`, the Potency result in assay [1] and in assay [2] was “inactive” throughout.

Regarding `O=[N+]([O-])c1cc(O)c(O)c([N+](=O)[O-])c1`, the Potency in assay [1] is 44.7 µM (active).

As for `CCCN(CCC)CCc1ccc(O)c(O)c1`, the Potency result in assay [1] was “inactive”.

As to `CC(C)NP(=O)(NC(C)C)OP(=O)(NC(C)C)NC(C)C`, the Potency entry in assay [1] and in assay [2] was “inactive” throughout.

As to `CCCN1CC[C@@H]2c3cc(O)ccc3CC[C@@H]21`, the Potency entry in [1] and in [2] was “inactive” each time.

In the case of `CN1CCc2cc(O)cc3c2[C@H]1Cc1ccc(O)c(O)c1-3`, the Potency is 35.5 µM (active) in assay [1] and 23.8 µM (active) in [2].

For the compound `CCCCCCCCCCCCCC(=O)O[C@@H]1[C@@H](C)[C@@]2(O)[C@@H](C=C(CO)C[C@@]3(O)C(=O)C(C)=C[C@@H]23)C2C(C)(C)[C@@]21OC(C)=O` (stereo partly drawn), in [1], the Potency entry was “inactive”.

Take `NC(=O)COc1c(F)cc(SCCNS(=O)(=O)c2ccccc2)cc1F`: the Potency result in [1] is “inactive”.

Take `CN1CC[C@@]2(C)c3cc(O)ccc3N(C)C12` (stereo partly drawn): the Potency in [1] is 44.7 µM (active).

As for `O=c1ccc2[nH]cc(C3=CCNCC3)c2[nH]1`, the Potency is 56.2 µM (active) in assay [1]; 24.1 µM (active) in assay [3]; 37.7 µM (active) in assay [2]; 24.1 µM (active) in assay [4]; 24.1 µM (active) in assay [5].

As for `C[C@]12Cc3cn4c(nc3C=C1CCC1C2CC[C@@]2(C)[C@H]1CC[C@@]2(O)C#N)nc1ccccc14` (stereo partly drawn), the Potency entry in [1] was “inactive”.

On to `CCN1C[C@@]2(COC)C3[C@@H](OC)C4[C@H]1C3([C@@H]1C[C@@]3(O)[C@H](OC(=O)c5ccccc5)[C@@H]1[C@]4(OC(C)=O)[C@@H](O)[C@@H]3OC)[C@H](OC)C[C@H]2O`, for which the Potency result in assay [1] is “inactive”.

With `OC1CCCCC1N1CCC(c2ccccc2)CC1` (stereo not drawn), the Potency result in assay [1] and in assay [2] was “inactive” throughout.

Consider `CCN(CC)c1ncnc2c1ncn2[C@@H]1O[C@H](COP(=O)(O)OP(=O)(O)C(Br)(Br)P(=O)(O)O)[C@@H](O)[C@H]1O`, for which the Potency result in [1] was “inactive”.

For the compound `CCNC(=O)[C@H]1O[C@@H](n2cnc3c(N)ncnc32)[C@H](O)C1O` (stereo partly drawn), the Potency entry in assay [1] is “inactive”.

Consider `C[CH2][Hg][S]c1ccccc1C(=O)O`, for which the Potency in [6] was 16.5 µM (active); in assay [7] it was 4.14 µM (active); in assay [8] it was 2.93 µM (active); in assay [9] it was 9.27 µM (active); in assay [10], 5.26 µM (active).

Consider `NCCc1ccc(S(=O)(=O)F)cc1`, for which the Potency result in assay [1] and in assay [2] was “inactive” in each case.

With `CC1OC1P(=O)(O)O` (stereo not drawn), the Potency entry in [1] is “inactive”.

Regarding `NCCc1c[nH]c2ccc(C(N)=O)cc12`, the Potency entry in assay [1] was “inactive”.

Regarding `C[N+]1(C)CCC(OC(=O)C(c2ccccc2)c2ccccc2)CC1`, the Potency in [1] is 63.1 µM (active).

For `CN(N=O)c1ccc(O)c(O)c1`, in assay [1], the Potency was 35.5 µM (active).

As for `CNc1ccc2oc(C[C@H]3O[C@@]4(CC[C@H]3C)O[C@H]([C@H](C)C(=O)c3ccc[nH]3)[C@H](C)C[C@H]4C)nc2c1C(=O)O`, the Potency in assay [1] is 56.2 µM (active); in [2] it was 23.8 µM (active).

`CC(N)[C@H](O)c1ccc(O)c(O)c1` (stereo partly drawn): the Potency in assay [1] is 50.1 µM (active).

`NC(N)=Nc1ccc2[nH]c3c(c2c1)C[C@@]1(O)[C@H]2Cc4ccc(O)c5c4[C@@]1(CCN2CC1CC1)[C@H]3O5`: the Potency in [1] is 22.4 µM (active). Besides, the Potency result in assay [2] is “inactive”.

Take `CCCn1c(=O)c2[nH]c(C3CCCC3)nc2n(CCCOC(=O)c2ccc(S(=O)(=O)F)cc2)c1=O`: the Potency result in assay [1] and in assay [2] was “inactive” in each case.

For `NNC(N)=O`, the Potency entry in assay [1] and in assay [2] was “inactive” each time.

For the compound `COc1ccc2c(c1)C13CCCCC1C(C2)N(C)CC3` (stereo not drawn), the Potency result in assay [1] and in assay [2] was “inactive” throughout.

As to `CC1(C(=O)O)C2CCC(O2)C1(C)C(=O)O` (stereo not drawn), the Potency entry in assay [1] and in assay [2] was “inactive” in each case.

Regarding `CCCN(CCC)C1Cc2cc(OC)c(OC)cc2C1`, the Potency result in assay [1] and in assay [2] was “inactive” in each case.

As to `CC(C)(C)c1o[nH]c(=O)c1CC(N)C(=O)O` (stereo not drawn), the Potency result in assay [1] and in assay [2] was “inactive” throughout.

Turning to `CCCN1CCc2cc(O)cc3c2[C@H]1Cc1ccc(O)c(O)c1-3`, the Potency was 35.5 µM (active) in [1] and 26.7 µM (active) in assay [2].

For the compound `NC(Cc1cc(O)c(O)cc1O)C(=O)O` (stereo not drawn), the Potency in [1] was 44.7 µM (active); in assay [2], 7.52 µM (active).

As to `C[N+](C)(C)CCOC(=O)CBr`, the Potency entry in [1] and in assay [2] was “inactive” throughout.

As to `Cc1cc([C@@H]2CCCN2C)on1`, the Potency result in [1] and in [2] was “inactive” each time.

As for `NC(C(=O)O)c1cc(=O)[nH]o1` (stereo not drawn), the Potency result in assay [1] and in assay [2] was “inactive” in each case.

Regarding `CN(C(=O)Cc1ccc(Cl)c(Cl)c1)C(CN1CCCC1)c1cccc(OCC(=O)O)c1` (stereo not drawn), the Potency entry in assay [1] and in [2] was “inactive” throughout.

In the case of `N[C@@H](Cn1oc(=O)[nH]c1=O)C(=O)O`, the Potency entry in assay [1] and in assay [2] was “inactive” in each case.

On to `NCC(CP(=O)(O)O)c1ccc(Cl)cc1` (stereo not drawn), for which the Potency result in [1] and in assay [2] was “inactive” throughout.

For `C[C@H](N)CN1CCc2ccc(Br)cc21`, the Potency result in assay [1] and in assay [2] was “inactive” throughout.

With `NCCCP(=O)(O)O`, the Potency entry in [1] and in assay [2] was “inactive” throughout.
